Screening results from PubChem BioAssay.
In the library only some 4.5% were active in any assay of this set; here they are far more common.
Mdm2-MdmX inh – human Mdm2/MdmX binding inhibition; inhibition, % at 8 µM; O15151+Q00987; AID 485346; SaOS-2 split-luciferase Mdm2/MdmX complementation, luminescence; 330,000 compounds, 3% hits;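 active = inhibition of at least 50% at 8 µM in the primary screen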
Target sequence (O15151 whole entry, looked up): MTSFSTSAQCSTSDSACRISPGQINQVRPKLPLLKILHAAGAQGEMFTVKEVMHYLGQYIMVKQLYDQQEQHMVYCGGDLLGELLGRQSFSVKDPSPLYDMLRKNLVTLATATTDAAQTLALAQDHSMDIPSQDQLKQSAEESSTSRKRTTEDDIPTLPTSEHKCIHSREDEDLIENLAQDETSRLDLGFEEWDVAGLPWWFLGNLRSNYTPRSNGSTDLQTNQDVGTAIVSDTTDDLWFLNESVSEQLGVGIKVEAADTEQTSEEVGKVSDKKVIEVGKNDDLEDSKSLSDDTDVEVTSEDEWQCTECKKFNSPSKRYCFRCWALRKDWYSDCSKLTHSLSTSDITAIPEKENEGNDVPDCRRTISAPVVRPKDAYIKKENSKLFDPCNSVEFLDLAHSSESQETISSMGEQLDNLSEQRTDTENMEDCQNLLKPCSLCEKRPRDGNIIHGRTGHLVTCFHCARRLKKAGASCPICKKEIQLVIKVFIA
Target sequence (Q00987 whole entry, looked up): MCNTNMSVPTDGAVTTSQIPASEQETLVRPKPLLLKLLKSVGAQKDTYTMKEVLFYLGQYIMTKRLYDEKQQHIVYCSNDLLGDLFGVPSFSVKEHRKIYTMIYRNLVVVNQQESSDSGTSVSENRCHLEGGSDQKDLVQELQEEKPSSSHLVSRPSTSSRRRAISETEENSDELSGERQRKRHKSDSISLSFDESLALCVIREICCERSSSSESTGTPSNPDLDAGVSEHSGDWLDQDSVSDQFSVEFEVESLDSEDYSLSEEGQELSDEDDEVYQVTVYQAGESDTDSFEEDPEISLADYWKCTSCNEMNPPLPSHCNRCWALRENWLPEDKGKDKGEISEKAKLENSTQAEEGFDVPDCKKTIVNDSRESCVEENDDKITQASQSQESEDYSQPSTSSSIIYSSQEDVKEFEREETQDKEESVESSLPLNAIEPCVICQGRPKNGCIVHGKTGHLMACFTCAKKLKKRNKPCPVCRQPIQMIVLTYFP
Beta cell apopt – beta cell apoptosis inhibition. 300,000 compounds, 0.8% hits. INS-1E cytokine-induced death, ATP luminescence, 48 h; percent of positive-control rescue, neutral wells zero. protection from apoptosis, % (no concentration beside the values);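 active = Every replicate reaches about 75%, or at least half do and their mean reaches it too, limit read from the data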;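 also: 0% = cytokine-treated negative control wells and 100% = positive control rescue; higher means more ATP so stronger rescue from cytokine killing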
Gli-Sufu antag – Gli-Sufu pathway antagonism; Sufu-KO-LIGHT fibroblasts, Gli luciferase reporter luminescence; inhibition, % at 5 µM; 340,000 compounds, 0.74% hits; AID 588413;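 active = inhibition above about 55%, limit read from the data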;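 also: 0% = DMSO-treated cells and 100% = wells with medium but no cells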
CSC inhib – blocks cancer stem cells; cancer stem cell-like cells viability, luminescence; inhibition, % at 7.5 µM; 300,000 compounds, 1.1% hits; in the data active = inhibition above about 75%; tested in HMLE shEcad cells
697 NFkB inh – inhibitors of the PMA/ionomycin-induced NF-kB reporter in 697 B cells. 697 B-cell NF-kB luciferase reporter, 16 h. inhibition, % at 4 µM. 330,000 compounds, 0.33% hits. AID 435022; in the data active = inhibition above about 35%
Jurkat NFkB inh – lowers PMA/ionomycin-induced NF-kB signal in Jurkat cells; 330,000 compounds, 0.53% hits; AID 435003; PMA/ionomycin-induced NF-kB luciferase reporter, luminescence; inhibition, % at 4 µM; in the data active = inhibition above about 50%
Mdm2-MdmX conf – human Mdm2/MdmX binding inhibition, confirmed; AID 489028; inhibition, % at 8 µM; luminescent assay; shares compounds with Mdm2-MdmX inh; 10,000 compounds, 55% hits; in the data active = inhibition above about 40%
Full FLuc ctr – full-length luciferase inhibition in Mdm2/MdmX counter-screen. shares compounds with Mdm2-MdmX inh. SaOS-2 full-length luciferase counterscreen, luminescence. inhibition, % at 8 µM. 6,200 compounds, 77% hits. AID 504607;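 active = mean inhibition at 8 µM reaching about 37%, which flags the compound as non-specific, limit read from the data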;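 also: p53-null SaOS-2 cells with luciferase driven by a doxycycline-inducible promoter; compound on cells about two nights before reading with doxycycline added after day one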
* marks the source's active call; other numbers are inactive results; . = no result given.

SMILES	Mdm2-MdmX inh	Beta cell apopt	Gli-Sufu antag	CSC inhib	697 NFkB inh	Jurkat NFkB inh	Mdm2-MdmX conf	Full FLuc ctr
COc1ccc(C2=NOC(C(=O)NCc3ccco3)C2)cc1 (stereo not drawn)	50	5	-17	.	-31	41	.	.
COc1ccccc1N1CCN(CCCNC(=O)C2CCCN(c3ncnc4c3nc3n4CCCCC3)C2)CC1 (stereo not drawn)	50*	5	35	-5	-10	5	10	.
CCOc1cc(/C=C/C(=O)N(CC)CC(=O)NCc2cccs2)cc(Cl)c1OC	25	1	-1	-11	22	10	.	.
Cc1ccc(C(C)(C)C)c(SCC(=O)Nc2nnc(C)s2)c1	38	-4	18	0	-54	-3	.	.
Cc1ccc(C)c(OCCC(=O)OCc2csc(CC(=O)Nc3ccccc3C)n2)c1	3	.	-8	.	-1	5	.	.
Cc1ccn2c(Nc3ccccc3C)c(-c3ccccn3)nc2c1	85*	94*	3	58	4	3	52*	32
CC(C)c1c(C(=O)N/N=C/c2ccc(C(F)(F)F)cc2)nnn1-c1nonc1N	-3	9	-8	27	-69	-14	.	.
O=C1CSc2cc(Cl)ccc2N1	.	.	-1	.	.	.	.	.
Cc1ccc(NC(=O)Nc2cc(C(F)(F)F)c[nH]c2=O)cc1	58*	-33	-14	10	23	-1	45*	72*
O=C(Nc1cc(Cl)ccc1O)c1snnc1-c1ccccc1	93*	37	5	47	7	-5	58*	23
CN(CC(=O)Nc1ccc(Cl)c(C(F)(F)F)c1)C(=O)Cn1cc([N+](=O)[O-])ccc1=O	-15	2	.	-10	4	-8	.	.
CCOc1ccc(Oc2c(/C=N/NC(N)=O)c(C)nn2-c2ccccc2)cc1	6	-3	30	-4	-16	-14	.	.
C/C=C1\COC(C(=O)NCCN2CCCC2)(C(F)(F)F)C=C1C=C1CCCCC1 (stereo not drawn)	53*	9	0	34	9	11	20	.
C/C(=N\NC(=O)c1nnn(-c2nonc2N)c1CN1CCc2ccccc21)c1ccccc1O	69*	92*	24	91*	-31	9	67*	31
O=S(=O)(c1cccc(Br)c1)N1CCN(c2ncnc3scc(-c4ccccc4)c23)CC1	.	.	2	.	.	.	.	.
COc1cccc(C(=O)NCC(=O)N2CCN(c3ccc(C(F)(F)F)cn3)CC2)c1	23	.	19	.	-10	-3	.	.
COc1ccc(N(C)S(=O)(=O)c2ccc(Cl)c(C(=O)NCC(C)(C)N3CCOCC3)c2)cc1	17	7	-1	8	-23	15	.	.
CCn1c(-c2ccc(C)cc2)nn(CC(=O)NCCc2ccccc2)c1=S	51*	127*	-3	19	-20	1	55*	31
Cc1nc(NC(=O)CSc2nc3cccnc3n2C2CCCCC2)sc1C	57*	16	2	-4	-37	-5	19	96*
COc1cc(C(=O)Nc2ccc3nc(N4CCN(C)CC4)cc(C)c3c2)cc(OC)c1OC	53*	-4	-5	-14	6	-34	35	.
F[B-](F)(F)COc1ccccc1	.	.	-8	.	.	.	.	.
COc1ccc(C(CNC(=O)CN2C(=O)NC3(CCCC3)C2=O)N(C)C)cc1 (stereo not drawn)	0	-3	8	.	-16	-7	.	.
CCN1CCN(Cc2ccc(NC(=O)c3cc(NC(=O)c4cnn(-c5ccccc5)c4N)cc(OC)c3)cc2C(F)(F)F)CC1	53*	109*	-8	131*	-20	-27	22	.
C/C(=N\NC(=O)C1CCCN(S(=O)(=O)c2ccccc2)C1)c1ccccn1 (stereo not drawn)	70*	61	-8	31	-10	32	59*	35
NC1=NC[C@H](Cc2ccccc2)N1CCCCC1CCCCC1	78*	112*	58*	20	-42	3	30	.
SMILES	Mdm2-MdmX inh	Beta cell apopt	Gli-Sufu antag	CSC inhib	697 NFkB inh	Jurkat NFkB inh	Mdm2-MdmX conf	Full FLuc ctr
C/C(N=Nc1nc2ccccc2s1)=N\Nc1ccccc1O	56*	70	21	85*	1	1	58*	26
CC[C@@]1(c2ccccc2)C(=O)N(C(=O)OC)N1C(=O)OC	19	-17	-7	13	10	-2	.	.
CCN(CC(=O)Nc1c(F)cccc1F)C(=O)c1ccc(N2CCCCC2)c([N+](=O)[O-])c1	-2	12	23	-10	-7	11	.	.
COc1ccc(C2=Nn3c(nnc3-c3ccncc3)SC2)cc1	52*	-2	-5	2	-10	8	55*	22
CCOC(=O)[C@H]1[C@H]2COc3ccc(Br)cc3[C@@H]2N2C(=O)CN(Cc3ccc(F)cc3)C(=O)[C@@]12C	11	-3	-6	12	-4	-12	.	.
C=CCn1c(COc2ccccc2)nnc1SC(C)C(=O)N/N=C/c1cc(Cl)ccc1O (stereo not drawn)	65*	26	10	58	17	16	60*	31
COc1cccc(C#Cc2c(C=O)n(C)c3ccccc23)c1	66*	-2	-8	-28	-23	-9	40	70*
CCOC(=O)c1cnc2c(C)cc(C)cc2c1NCCCN1CCOCC1	25	32	26	-3	-17	13	.	.
O=C(CC1S/C(=N/N=C/C=C/c2ccccc2)NC1=O)Nc1ccc(Cl)c(Cl)c1 (stereo not drawn)	63*	0	-7	8	-6	2	12	.
COc1c(Br)cc(Br)cc1/C=N/NC(=O)c1ccncc1	8	6	0	29	7	5	.	.
O=C(NC(NC(=S)Nc1ccc(Cl)cc1Cl)C(Cl)(Cl)Cl)c1cccc([N+](=O)[O-])c1 (stereo not drawn)	98*	97*	26	128*	-52	-56	94*	22
COc1ccc(-c2cc(C(=O)N(C)Cc3ccccc3F)c3ccccc3n2)cc1OC	70*	19	11	23	26	10	39	105*
CCOc1ccc(S(=O)(=O)NCc2ccc3c(c2)OCO3)cc1C(=O)O	12	-2	0	-2	1	-17	.	.
CC(=O)c1ccc(-c2ccc([C@H]3[C@@H]4C=CCC[C@@]4(C)C(=O)N3Cc3ccccc3)c(F)c2)cc1	54*	22	-22	121*	14	4	16	.
CCn1c(SCC(=O)N(C)Cc2ccc(OC)c(F)c2)nc2cc(S(N)(=O)=O)ccc21	6	-4	18	4	12	-12	.	.
CCOC(=O)c1[nH]c2c(c1-c1ccccc1)C(=O)CC(c1ccccc1)C2 (stereo not drawn)	7	0	-11	20	-15	3	.	.
Cc1ccn2c(NC(=O)c3ccccc3)c(-c3ccccc3)nc2c1	-16	-5	-10	-8	7	-1	.	.
CCN1CCN(C(=O)CCc2nnc3ccc(N4CCN(c5cccc(OC)c5)CC4)nn23)CC1	-5	-3	-1	-14	-47	-19	.	.
CCNC(=S)N1CCC(Cc2ccccc2)CC1	20	-2	27	-4	1	1	.	.
CC(=O)N/C(=C\c1ccccc1)C(=O)OC/C=C/c1ccccc1	28	0	-49	4	8	0	.	.
